# Sampled rows, rich in hits. Any-hit rate of the full collection: about 5.2%.
# rTrxR1 inhibitor – rat TrxR1 inhibition. O89049. recombinant rTrxR1, NADPH fluorescence consumption, selenite substrate. Potency, µM (series often up to 114 µM), for inactives: at the highest dose activity change, negative = inhibition, hits mostly inhibitors. actives 1% (n = 390,000). AID 588453; further: nearly all actives have a fitted effect of over 65% in size
#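 Rat TrxR1 (90 nM in the dispensed reagent) was pre-reduced with 400 uM NADPH for 5 min at room temperature, then incubated with compound for 15 min. After 400 uM selenite was added, NADPH fluorescence (Ex 340/Em 450 nm) was followed for 8 min.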
# VDR inh – vitamin D3 receptor (human) inhibition; VDR-SRC2-3 peptide fluorescence polarization, 2 h; Potency, µM, without a hit: max response, negative = inhibition, actives largely listed as inhibitors; actives 0.93% (n = 400,000); AID 504847
# Target sequence (P11473 whole entry, looked up): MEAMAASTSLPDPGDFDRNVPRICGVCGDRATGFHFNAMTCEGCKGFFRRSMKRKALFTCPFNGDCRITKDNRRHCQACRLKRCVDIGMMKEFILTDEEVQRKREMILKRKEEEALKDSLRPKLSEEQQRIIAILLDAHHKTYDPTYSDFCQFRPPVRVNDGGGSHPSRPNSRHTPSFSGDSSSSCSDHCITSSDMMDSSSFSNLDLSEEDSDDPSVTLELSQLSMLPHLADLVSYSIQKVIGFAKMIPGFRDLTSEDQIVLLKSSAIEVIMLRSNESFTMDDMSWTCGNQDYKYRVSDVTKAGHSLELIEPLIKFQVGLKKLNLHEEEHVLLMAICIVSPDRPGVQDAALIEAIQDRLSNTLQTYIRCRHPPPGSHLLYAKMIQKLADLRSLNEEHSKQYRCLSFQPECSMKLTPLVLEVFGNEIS
#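 Reagent solutions, kept cold and dark, are dispensed first; compounds are then pinned in at 23 nl, plates briefly spun, and incubated 2 h at ambient temperature. Inhibition of VDR–SRC2-3 peptide binding is read by fluorescence polarization.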
# TrxR1 substrate – is turned over as a substrate by rat TrxR1; O89049; purified TrxR1 substrate turnover, NADPH consumption readout; Potency, µM (top dose mostly 114 µM), inactives show top-dose activity change, negative = substrate turnover; actives 0.01% (n = 390,000); AID 588456; further: nearly all actives have a fitted effect of over 50% in size
#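 Rat TrxR1, dispensed at 90 nM, was prereduced with 400 uM NADPH (final) for 5 min at ~22 deg C, then incubated with compound 15 min before 400 uM selenite. A first-read NADPH fluorescence drop versus no-compound background flagged substrates.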
# PLK1 PBD block – PLK1 (human) polo-box domain binding inhibition | P53350 | Plk1 PBD binding of FITC phosphopeptide, fluorescence polarization | Potency, µM, for inactives: max response, negative = inhibition, actives largely listed as inhibitors | actives 2.8% (n = 360,000) | AID 720504; further: series mostly up to about 57 µM; nearly all actives have a fitted effect of over 65% in size
# mIDH1 inhibitor – human IDH1 R132H inhibition | actives 0.093% (n = 390,000) | Potency, µM (top dose mostly 76.6 µM), without a hit: top-dose activity change, negative = inhibition, actives largely listed as inhibitors | AID 602179 | IDH1-R132H enzyme, NADPH consumption, diaphorase/resazurin fluorescence; further: nearly all actives have a fitted effect of over 65% in size
#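 IDH1-R132H (0.5 ug/mL dispensed) in pH 7.5 Tris buffer was preincubated 30 min with compound, then given a substrate mix of 0.016 mM NADPH and 2 mM alpha-KG for 80 min at room temperature; remaining NADPH was read by diaphorase/resazurin fluorescence.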
# Sfp inh – Sfp phosphopantetheinyl transferase inhibition. Biochemical Sfp PPTase activity, qHTS. Potency, µM, for inactives: largest response in the series, negative = inhibition, actives largely listed as inhibitors. actives 3.5% (n = 310,000);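 further: the enzyme is Sfp with the accession as filed and its product quenches rhodamine fluorescence; 0% = enzyme reaction without inhibitor and -100% = no enzyme wells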
#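 Compounds were incubated with enzyme (final 15 nM) for 15 min at room temperature before substrate addition started the reaction. Fluorescence at 525 nm excitation, 598 nm emission was recorded immediately and after 30 minutes.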
# Starred values were filed as active, the others as inactive; ? = inconclusive; . = no result given; [ ] = dose if it differs, or a comment. The call rests on the fitted dose curve; in most records, active means well fitted curve in the direction sought with a large enough effect; inconclusive means small, poorly fitted or top-dose-only effect, or another doubt; inactive means no such curve, though single readings can be large; an effect the other way counts as inactive or inconclusive. Unless noted, on the % scale 0 is the no-effect control and ±100 the full control effect; potency means the concentration at half of the fitted maximal effect.
SMILES,rTrxR1 inhibitor,VDR inh,TrxR1 substrate,PLK1 PBD block,mIDH1 inhibitor,Sfp inh
COc1ccc(Br)cc1CNC(=O)C(C)n1nc(C)n2c(cc3occc32)c1=O (stereo not drawn),28%,1%,14%,.,.,.
CCOC(=O)/C=C/S(=O)(=O)c1ccc(NC(C)=O)cc1,?,?,-4%,?,1%,40µM*
CN(CCCCCCN(C)Cc1ccccc1O)Cc1ccccc1O,21%,-4%,-1%,-3%,8%,?
N#CC(C#N)=Cc1ccc(OCC(=O)N2CCOCC2)cc1,16µM*,?,-5%,-17%,2%,1%
Cc1[nH]c2ccccc2c1C(=O)C(=O)NCc1nnnn1-c1ccc(F)cc1,.,.,.,-15%,0%,.
CCN1CCN(CCCNC(=O)c2ccc(/C=C3/Oc4ccccc4N(Cc4cccc(C)c4)C3=O)cc2)CC1,26%,-13%,95%,-19%,0%,40µM*
COc1ccc(OCc2cc(C(=O)NCCN3CCCc4ccccc43)no2)c(Cl)c1,-24%,-18%,-9%,-1%,3%,4%
CN(Cc1ccco1)c1ccnc(-c2cccnc2)n1,.,45µM*,.,.,.,-16%
N/C(=N\OC(=O)c1csnn1)c1ccc(C(F)(F)F)cc1,18%[57.1 µM],0%,7%,-7%,-2%,56µM*
CC1(C)OC(=O)N(CC(=O)Nc2ccccc2)C1(C)O (stereo not drawn),-14%,-13%,-8%,27µM*,6%,15%
COc1ccc(N2CC(C(=O)Nc3nnc(SCC(=O)NCc4ccco4)s3)CC2=O)cc1 (stereo not drawn),?,?,6%,?,17%,50µM*
COc1cccc(O)c1O,.,50µM*,.,.,.,20µM*
O=C(O)CNC(=O)c1ccc(OC(F)F)cc1,12%,12%,9%,1%,-2%,27%
Cc1csc2nc(CSc3nc4ccccc4o3)cn12,3%,-7%,-8%,-17%,6%,56µM*
Cc1cccc(NS(=O)(=O)c2ccc(NC(=O)N3CCCC3)cc2)c1,23%[57.1 µM],-1%,-2%[57.1 µM],.,-5%,.
CC(=O)NS(=O)(=O)c1ccc(NC(=O)CSc2ccc(C)cc2)cc1,20%,11%,4%,?,0%,79µM*
Cn1nc(-c2ccccc2)c(CO)c1Oc1ccc(F)cc1,10%[57.1 µM],?,-6%,11µM*,9%,8%
CC(C)c1nnc(SCC(=O)N2CCc3ccccc32)n1N,44%,79µM*,0%[57.1 µM],?,-1%,-8%
O=C(N/N=C/c1ccc(Cl)cc1Cl)c1ccc(-n2cnnn2)cc1,15%,1%,5%,-8%,6%,.
Cc1ccc(C2=NN(C(=O)CCC(=O)O)C(c3cn(-c4ccccc4)nc3-c3ccc(C)cc3)C2)cc1 (stereo not drawn),-18%,60%,-4%,?,10%,89µM*
COCCn1nnnc1SCC(=O)c1ccccc1,?,-5%,1%,-10%,5%,50µM*
COC(=O)c1c(NC(=O)c2c(OC)cccc2OC)sc2c1CCCC2,45%,-12%,57%,.,-9%,.
N#C/C(=C(/O)CCl)c1nc2c(s1)CCc1ccccc1-2,?,?,3%[57.1 µM],7.5µM*,17%,56µM*
Cc1ccccc1/C=N/n1c(COc2ccccc2)n[nH]c1=S,-23%,8%,3%,?,0%,-11%
CCNc1ccc(Br)cc(C(=O)/C=C/c2c(Cl)cccc2Cl)c1=O,?,?,-14%,?,5%,16µM*
SMILES,rTrxR1 inhibitor,VDR inh,TrxR1 substrate,PLK1 PBD block,mIDH1 inhibitor,Sfp inh
Cc1cc(NC(=O)CSc2nc3cc(C(=O)NCCCOC(C)C)ccc3c(=O)n2Cc2ccco2)no1,21%,1%,11%,3%,-8%,56µM*
N#Cc1cccc(S(=O)(=O)N2CCN(S(=O)(=O)c3ccc4c(c3)OCCO4)CC2)c1,2%,7%,-2%,.,.,.
O=C(NCCCc1nc2ccccc2n1CCCOc1ccccc1)C1CCCCC1,11%,-22%,5%[0.0914 µM],.,.,.
Cc1ccc2[nH]c(=O)c(CN(CCCO)S(=O)(=O)c3c(C)ccc4nsnc34)cc2c1,6%,5%,-9%,-5%,1%,12%
Nc1ccc(O)c(-c2nc3ccccc3s2)c1,-22%,-19%,-10%,-29%,5%,-6%
Cc1cccc(NS(=O)(=O)c2ccc3c(c2)[C@H]2C=CC[C@H]2[C@@H](c2ccc(F)cc2)N3)c1,3%,6%,5%,.,-15%,.
C=CCN1c2ccccc2[C@]23C[C@@H](C(=O)OC)N(S(=O)(=O)c4c(C)noc4C)C2=NC(C(=O)OC)=C(C(=O)OC)[C@H]13,.,.,.,.,.,17%
CCc1ccc(Nc2n[n+](-c3ccccc3)c(-c3ccc(C(=O)O)cc3)s2)cc1,3%,2%,4%,-15%,-2%,45µM*
Clc1ccc(C2=NNC(=NCc3ccc4c(c3)OCO4)SC2)cc1,?,?,1%,17µM*,-7%,-17%
CCOc1ccc(C=NNc2ccc(S(=O)(=O)Nc3ccccc3C(=O)O)cc2[N+](=O)[O-])cc1,1%,-21%,1%,19µM*,1%,.
CN(CC(=O)Nc1ccc(N2CCOCC2)cc1)CC(=O)Nc1ccc(N2CCOCC2)cc1,15%,-4%,-2%,-14%,7%,-7%
CCN(CC)CCN(C)c1ccc(/C=C/c2ccnc3ccccc23)cc1,-4%,.,-3%,.,.,.
Cc1oc(C)c2c(=O)ccc3c(c12)OC(N)=C(C#N)C3c1ccccc1Cl (stereo not drawn),?,-17%,5%[57.1 µM],?,?,50µM*
CCCCN(C)CCNC(=O)c1c2c(nc3ccccc13)C(=O)N(C1CCCCC1)C2,16%[57.1 µM],-1%,1%[57.1 µM],.,-19%,.
O=C(Nc1nc(-c2ccccn2)cs1)Nc1ccc(F)cc1F,8%,?,-3%,4.7µM*,-13%,11µM*
Cc1cccc(NC(=O)CN2C(=O)N/C(=C/c3ccc(-c4cccc(C(=O)O)c4C)o3)C2=O)c1,-8%,-8%,-6%,-22%,-3%,32µM*
Cc1ccc(S(=O)(=O)N(C(=O)c2ccncc2)c2ccc(OC(=O)c3ccncc3)c3ccccc23)cc1,-38%,?,-2%[57.1 µM],9.5µM*,5%,25µM*
COc1ccc(/C=C/C(=O)NC(=S)Nc2ccc(S(=O)(=O)Nc3nccnc3OC)cc2)cc1,?,-2%,0%[57.1 µM],?,2%,?
O=C(COc1ccccc1Cl)NCc1ccco1,-2%,-12%,10%[0.457 µM],-13%,-2%,7%
COCCn1c(C23CC4CC(CC(C4)C2)C3)n[nH]c1=S,-7%[57.1 µM],-12%,9%[57.1 µM],-10%,0%,32µM*
C#CCOCCOCCOCCNc1nc(N2CCN(C(=O)C(Cc3cc4ccccc4[nH]3)n3cc(C(N)C(C)CC)nn3)CC2)nc(N2CCN(C(=O)C(Cc3cc4ccccc4[nH]3)n3cc(C(N)C(C)CC)nn3)CC2)n1 (stereo not drawn),?,38%,0%,-6%,-11%,18µM*
Cc1c(C(=O)Nc2nc3ccccc3[nH]2)oc2ccc(Br)cc12,8%,3%,1%,13%,-3%,14µM*
CNS(=O)(=O)c1cn(CC(=O)N2CCN(c3ccc(Cl)cc3)CC2)cc1S(=O)(=O)NC,26%,10%,3%,.,16%,.
